Experimental data taken from PubChem BioAssay.
“And” between values parts separate entries of the source, which are not always exact repeats. Identical values can stand only once. Some compounds were tested as several samples or in several runs, with calls that do not always agree. The source made the active and inactive calls.

Assays:
[1] = small molecules captured by biotinylated probe aFSTL3 – biochemical, small-molecule microarray, fluorescence 635/667, stem cell growth factor project, primary screen (AID 1064); conditions: higher = more signal;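 note: measures binding of the biotinylated anti-FSTL3 antibody to printed compounds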
[2] = binders from COS7 lysate, DM2A8 probe, primary screen, torsin A project, cell lysate, small-molecule microarray, fluorescence 635/667 (AID 1065); conditions: higher = more signal, COS7 lysate expressing mutant human TOR1A
[3] = small molecules captured by biotinylated probe aFGF2 – biochemical, small-molecule microarray, fluorescence 635/667, stem cell growth factor project, primary screen (AID 1067); conditions: higher = more signal;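 note: measures binding of biotinylated aFGF2 protein to printed compounds on slides; z-score merges feature fluorescence and signal-to-noise across triplicate slides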
[4] = small molecules captured by biotinylated probe aFGF10 – biochemical, small-molecule microarray, fluorescence 635/667, stem cell growth factor project, primary screen (AID 1071); conditions: higher = more signal;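 note: score merges 667 nm spot intensity and signal to noise from triplicate slides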
[5] = molecular target: Neurogenic locus notch homolog protein 2 (Homo sapiens) (UniProt Q04721); test: small molecules binding Notch2 protein – biochemical, small-molecule microarray, 635 nm fluorescence, stem cell growth factors, primary screen (AID 1073); conditions: higher = more signal
[6] = molecular target: Pro-neuregulin-1, membrane-bound isoform (Homo sapiens) (UniProt Q02297); test: small molecules binding neuregulin-1 protein – biochemical, small-molecule microarray, fluorescence 635/667, psychiatric disease protein project, primary screen (AID 1075); conditions: NRG1 binding, 635 nm fluorescence, higher = more signal;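 note: score combines 667 nm spot fluorescence with signal to noise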
[7] = tested on: Neuregulin-1 EGF-like domain; test: small molecules binding NRG1 EGF domain – biochemical, small-molecule microarray, 635 nm fluorescence, primary screen (AID 1081); conditions: higher = more signal;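 note: binding of the protein to compounds printed on small-molecule microarray slides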
[8] = FRG1 expression reporter modulators in myotubes – cell-based, C2C12 myotubes, firefly/Renilla luciferase, luminescence, FRG1 inhibition for FSHD, primary screen (AID 1084); conditions: FRG1 promoter luciferase, higher = more signal, called active from +8 up or from −8 down
[9] = small molecules captured by biotinylated probe aFST – biochemical, small-molecule microarray, fluorescence 635/667, stem cell growth factor project, primary screen (AID 1086); conditions: higher = more signal;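 note: score merges 667 nm fluorescence with signal-to-noise of each printed compound spot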
[10] = binders of probe aHhip on microarray, primary screen, stem cell growth factor project, biochemical, small-molecule microarray, fluorescence 635/667 (AID 1087); conditions: higher = more signal;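 note: score merges spot fluorescence at 667nm with spot signal to noise ratio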
[11] = tested on: PRMT1 (protein arginine N-methyltransferase 1); test: small molecules binding arginine methyltransferase PRMT1 – biochemical, small-molecule microarray, 635 nm fluorescence, primary screen (AID 1088); conditions: higher = more signal;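 note: binding of Prmt1 protein to compounds spotted on small-molecule microarray slides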
[12] = growth effects on S. cerevisiae YJM789 – YJM789 clinical isolate, OD600, 24 h, basal, primary screen (AID 1089); conditions: higher = more signal, called active from +8 up or from −8 down;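 note: growth of clinical yeast isolate S. cerevisiae YJM 789 seeded 1000 cells per well; test concentration not given here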
[13] = S. pombe growth modifiers, basal conditions – strain 972, OD600, 24 h, no modulator, primary screen (AID 1090);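 note: basal condition with compound alone and no growth modifier present; test concentration not given here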; conditions: S. pombe 972 growth, higher = more signal, called active from +8 up or from −8 down
[14] = budding yeast growth modifiers under rapamycin – strain BY4716, OD600, 96 h, primary screen (AID 1091); note: test concentration not given here; conditions: S. cerevisiae BY4716 + rapamycin, higher = more signal, called active from +8 up or from −8 down
[15] = molecular target: Torsin-1A-interacting protein 2 (Homo sapiens) (UniProt Q8NFQ8); test: small molecules binding lysate-expressed LULL1 – cell lysate, human LULL1 lysate, 635/667 nm fluorescence, primary screen (AID 1092); conditions: small-molecule microarray, hLULL1 lysate binding, 635 nm fluorescence; higher = more signal;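 note: probe is lysate of COS7 cells overexpressing human LULL1; score merges per-feature 667 nm fluorescence with signal-to-noise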
[16] = optical density change of DRC41 E. coli – strain DRC41, OD650, 24 h, E. coli filamentation project, primary screen (AID 1093);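 note: MC1000 strain lacking acrAB efflux and sulA so SOS filamentation is blocked; test concentration not given here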; conditions: E. coli DRC41 growth, higher = more signal, called active from +8 up or from −8 down
[17] = probe aLefty2 binding to arrayed compounds – biochemical, biotinylated probe, 635/667 nm fluorescence, primary screen (AID 1094); conditions: small-molecule microarray, higher = more signal;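 note: score merges spot fluorescence near 667 nm with spot signal-to-noise ratio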
[18] = tested on: Noggin (protein binding on small-molecule microarray); test: small molecules binding Noggin protein – biochemical, 635/667 nm fluorescence, primary screen (AID 1095); conditions: 635 nm fluorescence, higher = more signal;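 note: score merges 667 nm feature fluorescence with signal to noise over triplicate slides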
[19] = molecular target: Neurogenic locus notch homolog protein 3 (Homo sapiens) (UniProt Q9UM47); test: small molecules binding NOTCH3 protein – biochemical, 635/667 nm fluorescence, primary screen (AID 1096); conditions: small-molecule microarray, 635 nm fluorescence, higher = more signal
[20] = probe aEGFR binding to arrayed compounds – biochemical, biotinylated probe, 635/667 nm fluorescence, primary screen (AID 1097); conditions: small-molecule microarray, higher = more signal;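 note: probe is a biotinylated anti-EGFR antibody binding compounds printed on slides; score combines fluorescence near 667 nm and signal to noise of each spot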

Chain of Torsin-1A-interacting protein 2 (Homo sapiens) (Q8NFQ8 whole entry, looked up): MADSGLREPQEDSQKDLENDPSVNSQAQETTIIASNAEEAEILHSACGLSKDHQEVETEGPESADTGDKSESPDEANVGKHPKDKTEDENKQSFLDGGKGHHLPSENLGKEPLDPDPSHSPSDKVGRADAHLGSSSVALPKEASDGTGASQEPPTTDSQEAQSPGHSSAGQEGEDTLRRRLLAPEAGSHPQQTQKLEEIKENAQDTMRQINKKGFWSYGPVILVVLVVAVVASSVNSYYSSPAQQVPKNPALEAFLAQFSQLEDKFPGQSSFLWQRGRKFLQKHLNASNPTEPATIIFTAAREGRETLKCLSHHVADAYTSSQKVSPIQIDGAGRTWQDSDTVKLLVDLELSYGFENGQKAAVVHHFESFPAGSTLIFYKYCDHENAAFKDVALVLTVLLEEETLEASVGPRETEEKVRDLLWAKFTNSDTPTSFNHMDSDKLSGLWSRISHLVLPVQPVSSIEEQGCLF
Chain of Neurogenic locus notch homolog protein 3 (Homo sapiens) (Q9UM47 whole entry, looked up): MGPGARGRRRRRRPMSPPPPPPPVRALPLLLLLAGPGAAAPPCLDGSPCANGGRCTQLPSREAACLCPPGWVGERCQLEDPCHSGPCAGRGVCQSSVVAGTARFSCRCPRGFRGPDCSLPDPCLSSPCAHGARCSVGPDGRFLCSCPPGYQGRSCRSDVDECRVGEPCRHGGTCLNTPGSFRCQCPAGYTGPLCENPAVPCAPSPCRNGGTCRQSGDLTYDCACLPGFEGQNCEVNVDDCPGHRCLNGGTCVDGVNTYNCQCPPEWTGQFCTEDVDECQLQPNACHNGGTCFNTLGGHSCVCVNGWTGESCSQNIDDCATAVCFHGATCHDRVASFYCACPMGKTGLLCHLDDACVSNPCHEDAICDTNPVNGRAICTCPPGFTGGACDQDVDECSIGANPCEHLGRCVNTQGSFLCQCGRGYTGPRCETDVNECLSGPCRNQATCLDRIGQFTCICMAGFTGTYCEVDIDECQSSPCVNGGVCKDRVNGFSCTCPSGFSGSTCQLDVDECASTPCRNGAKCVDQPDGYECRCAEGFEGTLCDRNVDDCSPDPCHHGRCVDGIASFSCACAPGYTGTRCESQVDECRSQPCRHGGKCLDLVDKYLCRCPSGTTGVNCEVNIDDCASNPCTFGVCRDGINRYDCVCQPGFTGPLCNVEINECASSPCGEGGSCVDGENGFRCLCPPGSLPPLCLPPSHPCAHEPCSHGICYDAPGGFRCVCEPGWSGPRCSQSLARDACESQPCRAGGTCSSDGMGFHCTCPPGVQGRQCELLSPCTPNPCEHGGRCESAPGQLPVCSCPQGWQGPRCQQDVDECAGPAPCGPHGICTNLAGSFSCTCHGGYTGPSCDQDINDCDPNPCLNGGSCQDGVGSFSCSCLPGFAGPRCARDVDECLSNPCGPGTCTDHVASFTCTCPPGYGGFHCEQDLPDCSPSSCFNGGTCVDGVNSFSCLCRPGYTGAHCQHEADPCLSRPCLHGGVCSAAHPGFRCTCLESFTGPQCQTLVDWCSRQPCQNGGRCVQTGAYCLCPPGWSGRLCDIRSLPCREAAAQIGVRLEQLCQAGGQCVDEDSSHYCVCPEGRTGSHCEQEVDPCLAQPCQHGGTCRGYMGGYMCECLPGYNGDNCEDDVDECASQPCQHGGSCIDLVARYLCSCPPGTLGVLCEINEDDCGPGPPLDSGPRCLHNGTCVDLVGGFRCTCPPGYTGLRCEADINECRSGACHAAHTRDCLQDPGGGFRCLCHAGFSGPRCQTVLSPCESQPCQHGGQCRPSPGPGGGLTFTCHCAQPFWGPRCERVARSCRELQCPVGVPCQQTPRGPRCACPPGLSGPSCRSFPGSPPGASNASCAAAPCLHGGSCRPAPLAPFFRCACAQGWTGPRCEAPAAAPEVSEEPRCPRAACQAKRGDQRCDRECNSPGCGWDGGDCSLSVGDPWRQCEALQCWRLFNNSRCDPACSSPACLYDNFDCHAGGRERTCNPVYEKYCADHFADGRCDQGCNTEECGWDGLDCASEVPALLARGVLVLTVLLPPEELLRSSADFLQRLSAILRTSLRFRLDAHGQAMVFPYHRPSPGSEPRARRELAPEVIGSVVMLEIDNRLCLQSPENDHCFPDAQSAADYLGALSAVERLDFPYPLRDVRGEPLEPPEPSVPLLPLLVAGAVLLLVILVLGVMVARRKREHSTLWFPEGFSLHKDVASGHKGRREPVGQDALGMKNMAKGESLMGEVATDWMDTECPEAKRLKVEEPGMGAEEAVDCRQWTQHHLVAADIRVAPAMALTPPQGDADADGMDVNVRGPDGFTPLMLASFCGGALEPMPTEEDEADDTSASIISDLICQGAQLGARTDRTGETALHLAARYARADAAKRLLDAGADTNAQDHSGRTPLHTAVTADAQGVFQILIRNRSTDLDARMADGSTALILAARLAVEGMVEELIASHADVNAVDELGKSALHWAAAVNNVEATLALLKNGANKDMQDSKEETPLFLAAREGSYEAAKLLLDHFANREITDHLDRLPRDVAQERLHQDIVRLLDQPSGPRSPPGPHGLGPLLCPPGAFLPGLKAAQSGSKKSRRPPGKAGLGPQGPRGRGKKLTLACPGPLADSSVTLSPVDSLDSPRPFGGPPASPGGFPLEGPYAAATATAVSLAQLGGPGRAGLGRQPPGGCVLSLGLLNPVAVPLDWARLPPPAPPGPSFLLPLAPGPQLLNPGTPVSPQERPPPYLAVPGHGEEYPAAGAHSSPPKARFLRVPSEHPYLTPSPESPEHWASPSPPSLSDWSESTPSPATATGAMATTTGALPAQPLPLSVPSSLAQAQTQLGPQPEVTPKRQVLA
Chain of Pro-neuregulin-1, membrane-bound isoform (Homo sapiens) (Q02297 whole entry, looked up, the tested form may be a part, canonical isoform): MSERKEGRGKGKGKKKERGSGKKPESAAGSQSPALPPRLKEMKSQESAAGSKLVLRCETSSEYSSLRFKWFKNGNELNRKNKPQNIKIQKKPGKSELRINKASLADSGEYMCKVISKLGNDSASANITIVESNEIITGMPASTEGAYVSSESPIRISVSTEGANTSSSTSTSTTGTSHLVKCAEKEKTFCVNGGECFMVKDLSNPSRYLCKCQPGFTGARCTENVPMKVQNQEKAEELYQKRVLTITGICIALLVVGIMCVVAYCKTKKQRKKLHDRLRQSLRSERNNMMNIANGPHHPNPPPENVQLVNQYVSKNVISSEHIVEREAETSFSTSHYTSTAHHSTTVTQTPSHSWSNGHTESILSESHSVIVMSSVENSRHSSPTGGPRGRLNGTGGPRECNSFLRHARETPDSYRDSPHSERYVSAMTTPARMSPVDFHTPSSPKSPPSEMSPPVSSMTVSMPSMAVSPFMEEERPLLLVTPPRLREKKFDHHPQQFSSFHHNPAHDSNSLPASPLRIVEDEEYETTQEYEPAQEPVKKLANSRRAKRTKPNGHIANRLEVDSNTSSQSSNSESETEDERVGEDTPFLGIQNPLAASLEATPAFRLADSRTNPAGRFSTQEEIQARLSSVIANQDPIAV

SMILES	composite z-score [1]	composite z-score [2]	composite z-score [3]	composite z-score [4]	composite z-score [5]	composite z-score [6]	composite z-score [7]	z-score [8]	composite z-score [9]	composite z-score [10]	composite z-score [11]	z-score [12]	z-score [13]	z-score [14]	composite z-score [15]	z-score [16]	composite z-score [17]	composite z-score [18]	composite z-score [19]	composite z-score [20]
CCCC[C@@H]1CN2[C@@H](CC[C@@H](C)[C@@H]2c2ccc(Br)cc2)C(=O)O1	-0.519 and -0.353	0.191 and 0.217	-0.111 and -0.0736	0.458 and 0.656	0.333 and 0.493	0.48 and 0.847	0.602 and 0.965	0.427 (inactive) and -0.286 (inactive)	0.0218 and 0.0109	-0.142 and -0.306	1.38 and 0.811	0.301 (inactive) and 0.0912 (inactive)	-17.2 (active) and -6.6 (inactive)	-0.278 (inactive) and 0.42 (inactive)	1.93 and 1.44	0.133 (inactive) and 0.153 (inactive)	-0.0446 and -0.239	0.0666 and -0.156	0.287 and 0.683	-0.141 and 0.0021
C=CCN(C(=O)C(c1cccs1)N(C(=O)/C=C\C(=O)O)C(C)(C)CO)C(C)(C)C (stereo not given)	-0.0667 and 0.0338	-0.543 and -0.24	0.0929 and -0.126	-0.433 and -0.781	-1.07 and -0.925	1.32 and 1.05	1.27 and 1.24	-1.03 (inactive) and -1.13 (inactive)	-0.114 and -0.867	-0.0994 and -0.385	-0.381 and 0.182	-1.81 (inactive) and -2 (inactive)	-1.45 (inactive) and -1.15 (inactive)	-0.429 (inactive) and -0.373 (inactive)	2.89 and 0.484	2.02 (inactive) and 1.22 (inactive)	-0.141 and -0.147	-1.52 and -1.23	-0.97 and -0.967	-0.128 and -0.292
COC(=O)C1=C(C)N(Cc2ccccc2)C2=C(C(C)=O)[C@H](c3ccccc3)[C@@](O)(C(=O)OC)C(=O)N2[C@@H]1c1ccccc1	-0.449 and -0.481	0.468 and -0.61	-0.129 and -0.139	0.778 and -0.338	0.691 and 0.083	0.595 and -0.445	1.18 and -1.44	-2.61 (inactive) and -1.77 (inactive)	0.277 and -0.201	0.0515 and -0.281	1.09 and -0.374	0.0482 (inactive) and -3.34 (inactive)	-4.6 (inactive) and -4.09 (inactive)	-0.873 (inactive) and -2.14 (inactive)	0.72 and -0.756	-0.0134 (inactive) and -0.274 (inactive)	-0.0873 and -0.254	0.409 and 0.203	1.13 and -0.352	0.0729 and -0.118
CC(C)N1CC=CC23O[C@@H]4C=CCCOC(=O)C4[C@H]2C(=O)N(C(C)CO)[C@@H]3C1=O (stereo not given in full)	0.886 and 0.781	0.543 and -0.0534	-0.158 and -0.116	-1.39 and -0.751	-0.0092 and -0.882	2.21 and -0.35	0.958 and 0.694	-0.746 (inactive) and 0.0086 (inactive)	-0.828 and -0.509	-0.178 and 0.0176	1.18 and -0.323	-1.29 (inactive) and 0.11 (inactive)	-1.18 (inactive) and -1.07 (inactive)	-1.28 (inactive) and 0.687 (inactive)	3.21 and -0.371	2.82 (inactive) and 2.22 (inactive)	-0.0911 and -0.043	-1.14 and -0.975	-0.22 and -0.455	-0.317 and -0.308
COC(=O)[C@@]1(Cc2ccc(F)cc2)[C@H]2c3cc(C(=O)N4CCCC4)n(Cc4c(CO)[nH]cc(C)c4=O)c3C[C@H]2CN1C(=O)c1ccccc1	1.8 and 0.692	-0.101 and -1.02	0.775 and -0.0485	1.22 and 0.774	1.43 and 1.42	1.92 and 1.21	1.31 and 1.1	1.78 (inactive) and -0.112 (inactive)	1.54 and 0.659	1.42 and 0.314	0.519 and 0.355	0.786 (inactive) and 1.14 (inactive)	1.36 (inactive) and 1.39 (inactive)	0.925 (inactive) and 1.59 (inactive)	3.29 and 3.28	-0.633 (inactive) and -0.87 (inactive)	1.33 and 0.155	0.0162 and -0.629	0.335 and 0.422	0.985 and 0.0594
CC(CO)N1C(=O)[C@@H]2C3C(=O)OCCC=C[C@H]3OC23C=CCN(c2ccc4ccccc4c2)C(=O)[C@@H]13 (stereo not given in full)	0.265 and -1.11	-1.36 and -0.483	-0.0689 and -0.36	-0.282 and -0.642	-0.704 and -1.04	0.0944 and 1.21	0.713 and 1.19	0.544 (inactive) and 1.81 (inactive)	-0.0414 and 0.226	-0.388 and -0.937	0.6 and -0.266	1.09 (inactive) and -1.28 (inactive)	-0.169 (inactive) and -1.95 (inactive)	0.127 (inactive) and -0.589 (inactive)	3.39 and 0.763	-0.138 (inactive) and -0.757 (inactive)	-0.116 and -0.192	-0.571 and -0.51	0.259 and 0.0899	-0.324 and -0.343
C=CC[C@@H](O)c1ccc(O)c2ccccc12	0.16 and -0.247	0.571 and 0.234	-0.0422 and -0.0676	0.184 and 0.262	0.116 and 0.328	0.66 and 0.282	1.18 and 1.26	0.0604 (inactive) and 1.27 (inactive)	0.42 and 0.0926	0.72 and -0.0237	1.57 and 1.49	-22 (active) and -23.3 (active)	-20 (active) and -20.4 (active)	6.56 (inactive) and 5.68 (inactive)	1.01 and 0.0783	1.92 (inactive) and 0.416 (inactive)	-0.0511 and -0.0812	1.1 and 0.869	1.11 and 1.1	0.0153 and -0.0531
CCOC(=O)C[C@H]1[C@H](OC(=O)c2ccccc2-c2ccccc2)[C@@H](NC(=O)Cc2ccc(OC)cc2)c2cc(OCCCO)ccc2N1C(=O)c1ccc2ccccc2n1	-0.21 and 0.27	0.266 and 0.395	-0.0781 and 0.16	0.27 and 0.319	0.305 and 0.361	0.147 and 0.653	-0.529 and 0.0101	-0.0725 (inactive) and 0.266 (inactive)	0.442 and 0.575	-0.0645 and -0.0672	-0.557 and 0.587	-0.321 (inactive) and -0.249 (inactive)	-0.0002 (inactive) and -0.478 (inactive)	-0.411 (inactive) and 0.456 (inactive)	0.347 and 0.379	2.43 (inactive) and 1.41 (inactive)	-0.0953 and 0.0397	0.248 and 0.329	0.0452 and 0.418	-0.0107 and 0.182
